# Data as given in PubChem BioAssay AID623992 (NMMLSC, 2012).
# Potency and affinity values are given separately. Unmarked numbers belong to inactive results.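 How the source made its calls: active means compounds whose fitted half-maximal effective concentration for blocking dye efflux is below 100 µM; inactive means the rest.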
# Target: Benomyl/methotrexate resistance protein (Candida albicans) (UniProt P28873)
# Test: CaMdr1 efflux pump inhibitor potency, dose response, singleplex, Cherry Pick2 set (AID 623992)
# Conditions: S. cerevisiae AD/CaMDR1, Nile Red efflux, flow cytometry; series mostly up to 100 µM; efflux inhibition response: at the top concentration
# Chain of Benomyl/methotrexate resistance protein (Candida albicans) (P28873 whole entry, looked up): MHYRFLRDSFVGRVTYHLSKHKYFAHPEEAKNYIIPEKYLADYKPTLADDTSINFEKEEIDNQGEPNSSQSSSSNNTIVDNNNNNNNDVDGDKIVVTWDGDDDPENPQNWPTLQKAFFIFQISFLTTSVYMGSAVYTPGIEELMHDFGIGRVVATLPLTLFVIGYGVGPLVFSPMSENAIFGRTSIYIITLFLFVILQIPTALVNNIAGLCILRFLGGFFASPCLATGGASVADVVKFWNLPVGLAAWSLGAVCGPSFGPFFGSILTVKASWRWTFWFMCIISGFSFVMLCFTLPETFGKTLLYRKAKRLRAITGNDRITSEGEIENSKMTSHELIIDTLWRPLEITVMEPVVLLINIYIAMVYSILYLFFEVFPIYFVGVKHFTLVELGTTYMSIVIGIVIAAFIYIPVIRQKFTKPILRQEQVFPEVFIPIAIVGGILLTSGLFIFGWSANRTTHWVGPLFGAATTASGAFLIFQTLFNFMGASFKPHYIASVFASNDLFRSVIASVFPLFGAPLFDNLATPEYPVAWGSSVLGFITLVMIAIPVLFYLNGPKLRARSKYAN
row,Structure (SMILES),efflux inhibition response
1,O=C(Nc1ccccc1)C1=C[C@H](c2ccccc2)C[C@H](OCCCCO)O1,0.64%
2,CC(C)C(=O)N1CCC2(CC1)Oc1ccc(Cl)cc1C(=O)C21CC(c2ccc(Cl)cc2)=NO1 (stereo not given),22.3%
3,CCC(Cc1ccccc1)OC(=O)c1ccccc1C(=O)O (stereo not given),-0.8%
4,COc1ccc(C2CC(c3ccccc3C(F)(F)F)=NN2c2ccc(S(N)(=O)=O)cc2)cc1 (stereo not given),53.7%
5,COc1ccc(O)c(C(=O)c2cnc3c(c2)CN(C)C(=O)N3)c1,0.72%
6,Cc1ccc(C)c(N2CCN(C(=O)C3CCCN(c4ncnc5c4nc4n5CCCCC4)C3)CC2)c1 (stereo not given),-0.53%
7,COc1cccc(-c2sc3ccc(OC)cc3c2-c2ccc(OCCN3CCOCC3)cc2)c1,156%
8,Cc1ccc(CN2C(=O)C(CC(C)C)Nc3ncnc(N4CCN(c5ccccc5)CC4)c32)cc1 (stereo not given),-1.17%
9,COc1cc(OC)c2ccc(=O)oc2c1C(CCN1CCCC(C)C1)c1ccc(N(C)C)cc1 (stereo not given),-0.68%
10,COc1ccc(-c2c[n+](CC(=O)N3c4ccccc4Sc4ccccc43)c3n2CCC3)cc1,-2.26%
11,COc1ccc(OC)c2sc(NC(=O)c3ccc(Br)s3)nc12,-0.25%
12,Cc1cccc2sc(N(CCCN(C)C)C(=O)c3ccc(Cl)s3)nc12,-0.58%
13,O=C(c1ccoc1)N1CCC2(CC1)Oc1ccc(F)cc1C(=O)C21CC(c2ccc(Cl)cc2)=NO1 (stereo not given),75.4%
14,Cc1ccc2sc(N(CCCN(C)C)C(=O)c3ccc(Br)s3)nc2c1C,-2.13%
15,COc1cc(OC)c2ccc(=O)oc2c1C(CCN1CCCCC1)c1ccc(N(C)C)cc1 (stereo not given),-0.63%
